High-throughput results as filed in PubChem.
aSyn 5UTR inh – 5' untranslated region of α-synuclein, MLPCN primary screen. hit rate 0.82% among 300,000. alpha-synuclein 5'UTR reporter, inhibitor activity. inhibition, % (tested at 7.5 µM). AID 1813; in the data active means inhibition above about 60%;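 further: H4 neuroglioblastoma cells stably carrying SNCA 5'UTR luciferase fusion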
APP transl inh – APP translation inhibition. hit rate 0.82% among 190,000. AID 1285. inhibition, % at 2 µM. SH-SY5Y APP 5'UTR-luciferase reporter, luminescence;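 active means inhibition above a set limit, derived from the sample mean plus 3 SD, cut at about 45% in these data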
IEC-6 cytotox – IEC-6 cytotoxicity, counter-screen for KLF5 inhibitors | inhibition, % at 5 µM | luminescence viability | hit rate 0.78% among 290,000 | AID 1825
Ba/F3 V617F tox – loss of viability in JAK2V617F-driven Ba/F3 cells. hit rate 1.1% among 220,000. inhibition, % at 5.6 µM. Ba/F3 EpoR-JAK2V617F viability, ATP luminescence;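 active means inhibition above the campaign mean plus 3 SD over all tested compounds, cut at about 24% in these data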;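 further: cytokine-independent growth of Ba/F3 cells driven by EpoR plus mutant JAK2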
BaF3 parental – counter-screen for JAK2V617F inhibitors: parental Ba/F3 viability inhibitors; AID 1486; CellTiter-Glo ATP luminescence; inhibition, % at 5.6 µM; hit rate 1.1% among 220,000;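 active means inhibition above a per-campaign cutoff, the mean inhibition of all tested compounds plus 3 SD, cut at about 27% in these data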
KLF5 inh – inhibitors of KLF5 expression | hit rate 0.23% among 290,000 | inhibition, % at 5 µM | DLD-1 KLF5 promoter-luciferase reporter, luminescence;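 active means inhibition above a per-plate limit of that plate's mean compound inhibition plus 3 SD, cut at about 60% in these data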;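 further: higher means less KLF5 promoter-driven luciferase light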
IEC-6 tox confirm – IEC-6 cytotoxicity, confirmation assay | AID 1907 | hit rate 63% among 1,900 | inhibition, % at 5 µM | shares compounds with IEC-6 cytotox | IEC-6 rat intestinal epithelial viability, luminescence
Large screens that a line does not name were inactive (follow-up assays come after a bar, where shown). Rows were chosen to be rich in hits. Some 2.2% of all compounds tested hit in one or more screens of this group. Unless noted, no stated cut-off is given here; in the data, active means inhibition above about 22%; inactive means the rest.

CCCCCOc1ccc(Br)cc1/C(C)=N/NC1=NCCN1	aSyn 5UTR inh 88, APP transl inh 94, IEC-6 cytotox 83, Ba/F3 V617F tox 78, BaF3 parental 73 | IEC-6 tox confirm 60
Cc1cc2nc(C3CCN(Cc4nnnn4Cc4cccs4)CC3)[nH]c2cc1C	aSyn 5UTR inh 63, IEC-6 cytotox 46 | IEC-6 tox confirm 34
Cc1c(CC(=O)O)c(=O)oc2c(C)c(OCc3ccc(F)cc3Cl)ccc12	none (no result: APP transl inh, Ba/F3 V617F tox, BaF3 parental)
NC1=NC(c2ccc(Cl)cc2)C(C(=O)c2ccccc2)N1 (stereo unspecified)	none (no result: APP transl inh)
O=C(c1ccc(Cl)cc1)C(CN1CCCC1)c1ccccc1 (stereo unspecified)	none (no result: APP transl inh, Ba/F3 V617F tox, BaF3 parental)
N=c1c(C(=O)NC2CCCCC2)cc2c(=O)n3ccccc3nc2n1Cc1ccco1	IEC-6 cytotox 42 (no result: APP transl inh, Ba/F3 V617F tox, BaF3 parental) | IEC-6 tox confirm inactive
COc1cc(C2c3cc4c(cc3C(OC3OC5COC(c6cccs6)OC5C(O)C3O)C3COC(=O)C23)OCO4)cc(OC)c1O (stereo unspecified)	aSyn 5UTR inh 82, IEC-6 cytotox 93, Ba/F3 V617F tox 98, BaF3 parental 102 (no result: APP transl inh) | IEC-6 tox confirm 74
CC(=O)N1CCN(c2ccc(NC(=O)c3ccc(Br)o3)cc2Cl)CC1	none
CCc1ccccc1NC(=S)NNC(=O)c1ccccc1Cl	none
Cn1cc([N+](=O)[O-])c(C(=O)Nc2ccc(C3CCCCC3)cc2)n1	IEC-6 cytotox 25 | IEC-6 tox confirm 30
CCC[N+]1(CC#CCC(c2ccccc2)c2ccccc2)CCCCC1	none (no result: APP transl inh, Ba/F3 V617F tox, BaF3 parental)
COc1ccc(NC(=O)c2cccnc2)c([N+](=O)[O-])c1	IEC-6 cytotox 46, Ba/F3 V617F tox 66, BaF3 parental 60 | IEC-6 tox confirm 30
CCN1C(=O)Nc2cccc3cccc1c23	none (no result: APP transl inh, IEC-6 cytotox, Ba/F3 V617F tox, BaF3 parental, KLF5 inh)
CN(C)CCn1c2ccccc2c2nc3ccc([N+](=O)[O-])cc3cc21	aSyn 5UTR inh 104, IEC-6 cytotox 82, Ba/F3 V617F tox 87, BaF3 parental 71 (no result: APP transl inh) | IEC-6 tox confirm 51
O=C(NN(c1ccccc1)c1ccccc1)c1ccc([N+](=O)[O-])o1	IEC-6 cytotox 27 | IEC-6 tox confirm inactive
COC(=O)Nc1nc(-c2ccccc2)c(C(=O)c2ccccc2)s1	aSyn 5UTR inh 100, APP transl inh 95, IEC-6 cytotox 84, Ba/F3 V617F tox 80, BaF3 parental 78 | IEC-6 tox confirm 56
CCOC(=O)Nc1ccc2nc(N3CCCCCC3)sc2c1	IEC-6 cytotox 67, Ba/F3 V617F tox 78, BaF3 parental 67 (no result: APP transl inh) | IEC-6 tox confirm 60
COc1cccc(NC(=O)C2CCCN(S(=O)(=O)c3cccc4cccnc34)C2)c1 (stereo unspecified)	none
O=C(CSc1cccc[n+]1[O-])c1cc(Cl)ccc1Cl	IEC-6 cytotox 28 | IEC-6 tox confirm inactive
O=S(=O)(c1ccc(Cl)cc1)N1c2ccccc2Oc2nc3ccccc3nc21	none
COc1ccc2c(c1)C=C(CN1CCC(CO)(CCc3ccccc3)CC1)CO2	none
CC1(c2ccccc2Cl)NC(=O)N(CC(=O)NCc2ccco2)C1=O (stereo unspecified)	none
CC(C)/C=C1\CC/C(=C\c2cccnc2)C1=O	none
CS(=O)(=O)Nc1cccc(C2=NN(C(=O)c3ccco3)C(c3ccco3)C2)c1 (stereo unspecified)	none (no result: APP transl inh, Ba/F3 V617F tox, BaF3 parental)
COc1ccccc1C(=O)NNC(=O)c1sccc1-n1cccc1	none
CCn1cc2nc(SCC(=O)Nc3ccc(OC)c(OC)c3)n(Cc3ccc(OC)cc3)c(=O)c2n1	none (no result: APP transl inh, Ba/F3 V617F tox, BaF3 parental)
COc1ccc(CCN2CC(C(=O)NCCc3cn[nH]c3)CCC2=O)cc1 (stereo unspecified)	none (no result: APP transl inh, Ba/F3 V617F tox, BaF3 parental)
O=C(COc1ccc([N+](=O)[O-])cc1)N(Cc1cccs1)C1CCS(=O)(=O)C1 (stereo unspecified)	none (no result: APP transl inh, Ba/F3 V617F tox, BaF3 parental)
Cc1cccc2cc(CN(CC3CCCO3)C(=O)c3ccco3)c(=O)[nH]c12 (stereo unspecified)	none
N#CC(C#N)=C(N)CSc1cccc[n+]1[O-]	IEC-6 cytotox 24 | IEC-6 tox confirm inactive
O=C(Nc1ccccc1N1CCN(C(=O)c2ccc(Cl)cc2)CC1)c1ccc([N+](=O)[O-])o1	IEC-6 cytotox 33 (no result: APP transl inh, Ba/F3 V617F tox, BaF3 parental) | IEC-6 tox confirm inactive
O=C(Nc1nc(-c2ccncc2)cs1)c1ccco1	none
CCN(CC(=O)Nc1ccccc1C(F)(F)F)C(=O)c1cccc(N2C(=O)CCC2=O)c1	none (no result: APP transl inh, IEC-6 cytotox, Ba/F3 V617F tox, BaF3 parental, KLF5 inh)
CN(C)CCC#CC(O)(c1ccccc1)c1ccccc1	none
